# According to PubChem BioAssay (NCI):
# The panel holds about 83,000 compounds, 20% with a hit somewhere; the sample as a whole holds those more often.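 Plates (96-well) were seeded with cells, treated with compound at one concentration, and incubated for 48 hours before percent growth was determined.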 A number with no mark means an inactive call. Activity calls are given as the source filed them. How the source made its calls: active means growth percent below 10; inactive means the rest.
# Key:
# Assay in all cases: NCI-60 one-dose screen, 48 h (100 = growth as untreated, 0 = no growth, -100 = all killed)
# HCT-15 colon = details: 10 µM unless noted
# HT29 colon = details: 10 µM unless noted
# SNB-75 CNS = details: 10 µM unless noted
# SNB-19 CNS = details: 10 µM unless noted
# U251 CNS = details: 10 µM unless noted
# PC-3 prostate = details: 10 µM unless noted
# SK-MEL-5 melanoma = details: 10 µM unless noted
# UACC-62 melanoma = details: 10 µM unless noted
# LOX IMVI melanoma = details: 10 µM unless noted
# SK-MEL-28 melanoma = details: 10 µM unless noted
# SK-MEL-2 melanoma = details: 10 µM unless noted
# EKVX NSCLC = details: 10 µM unless noted
# SN12C renal = details: 10 µM unless noted
# UO-31 renal = details: 10 µM unless noted
# ACHN renal = details: 10 µM unless noted
# CAKI-1 renal = details: 10 µM
# A498 renal = details: 10 µM unless noted
# CCRF-CEM leukemia = details: 10 µM unless noted
# MOLT-4 leukemia = details: 10 µM unless noted
SMILES,growth (HCT-15 colon),growth (HT29 colon),growth (SNB-75 CNS),growth (SNB-19 CNS),growth (U251 CNS),growth (PC-3 prostate),growth (SK-MEL-5 melanoma),growth (UACC-62 melanoma),growth (LOX IMVI melanoma),growth (SK-MEL-28 melanoma),growth (SK-MEL-2 melanoma),growth (EKVX NSCLC),growth (SN12C renal),growth (UO-31 renal),growth (ACHN renal),growth (CAKI-1 renal),growth (A498 renal),growth (CCRF-CEM leukemia),growth (MOLT-4 leukemia)
COc1cc(CN(c2ccc(Cl)cc2)C2OC(=O)c3ccccc32)cc(OC)c1OC (configuration not stated),38.2%,17.9%,68.6%,74.1%,36%,62.6%,73%,45.6%,44.9%,67.3%,41.6%,59.9%,61.3%,72.4%,85.7%,69.1%,40%,65.7%,35.4%
O=C(NCCNc1nccc(-c2c(-c3cccc(O)c3)nc3sccn23)n1)Nc1cc(C(F)(F)F)cc(C(F)(F)F)c1,79.2%,63.1%,66.1%,90.8%,77%,51.2%,59.7%,54.4%,60.6%,68.8%,110%,52.2%,82.8%,73.1%,65.9%,72.3%,86%,39.1%,60.2%
O=[N+]([O-])c1cccc(C2c3ccccc3Oc3ccccc32)c1,71.1%,85.1%,94.4%,97.1%,94.7%,84.2%,99.4%,86.1%,85.8%,107%,107%,93.9%,99.9%,70.7%,89.1%,72.4%,94.1%,88.6%,79.6%
O=C(Nc1ccc(-n2ccc3c(NC(=O)c4ccccc4)nccc32)cc1)Nc1cccc(C(F)(F)F)c1,19.7%,-0.934% (active),74.3%,65.8%,32.3%,13.6%,53.6%,78.6%,26.6%,60.3%,71.9%,65.5%,79.2%,78%,62.2%,68.6%,80.7%,13.8%,35.9%
CCCCOc1nc2ccc(Cl)cc2cc1/C=C/C(=O)/C=C/c1ccc(OC)cc1,91.5%,71.6%,97.9%,105%,80.5%,88.9%,93.9%,78.9%,71.5%,107%,90.5%,110%,92.7%,84.4%,105%,99.1%,101%,87.2%,78%
O=C(Nc1ccc(-n2cc(-c3ccncc3)c(-c3ccc(O)c(Cl)c3)n2)cc1)c1cc(Cl)cc(Cl)c1,11.2%,-19.5% (active),60.6%,50%,26.8%,35.6%,2.65% (active),65.9%,1.16% (active),53.4%,7.85% (active),56.5%,35.8%,16.4%,16.2%,45.8%,95.4%,16.9%,11.1%
O=C(Nc1cccc(-n2ccc3c(NC(=O)c4ccccc4)nccc32)c1)c1cc(N2CCOCC2)cc(C(F)(F)F)c1,3.17% (active),-22.6% (active),39.2%,26.3%,4.89% (active),27.9%,-74.7% (active),17.5%,9.47% (active),38%,-4.8% (active),36.8%,18.8%,9.78% (active),6% (active),23.5%,6.2% (active),13.5%,0.605% (active)
O=C1C(Cl)=C(Nc2ccccc2)C(=O)C(Cl)=C1Nc1ccccc1,109%,112%,113%,129%,104%,109%,112%,111%,96.9%,119%,113%,114%,109%,94.2%,109%,106%,78.6%,103%,114%
COc1ccc(CCNC=O)cc1OC,103%,114%,80.7%,92.4%,110%,100%,95.5%,103%,98.1%,106%,105%,105%,97.4%,82.3%,101%,100%,102%,105%,100%
CN(C)CCS(=O)(=O)Nc1cc(-c2ccc3ncnc(Nc4ccc(F)c(Cl)c4)c3c2)cnc1Cl,-2.7% (active),2.45% (active),9.33% (active),41.6%,-40.6% (active),6.17% (active),-71.9% (active),-2.94% (active),-58.5% (active),-31.6% (active),-53.4% (active),-9.17% (active),22.6%,-61.2% (active),20.2%,-30.6% (active),-78% (active),0.907% (active),-36.7% (active)
O=C(Nc1ccc(-n2ccc3c(NC(=O)c4ccccc4)ncnc32)cc1)c1cccc(C(F)(F)F)c1,19.7%,22%,63.9%,57.4%,27.3%,43.7%,33.1%,25.4%,3.47% (active),71.2%,85.8%,63.5%,60.7%,45.9%,34%,27.9%,87.5%,28.2%,19.7%
CS(=O)(=O)Nc1cccc(-c2ccc3ncnc(Nc4ccc(F)c(Cl)c4)c3c2)c1,1% (active),1.71% (active),32.8%,47.4%,18.2%,12.3%,21.4%,28.2%,-35.4% (active),44.9%,-4.95% (active),7.22% (active),44.2%,21.1%,22.3%,,-25.7% (active),19.1%,0.953% (active)
CC(C)(C)OC(=O)N1CC(Cn2cc(C(F)(F)F)c3c(Cl)ncnc32)C1,-41.4% (active),-62.2% (active),-52.5% (active),-89.8% (active),-98% (active),-75% (active),-84.6% (active),-78.1% (active),-86.9% (active),-79.6% (active),-77.4% (active),50.3%,-25.4% (active),-95.1% (active),73.5%,,34.2%,-26.6% (active),-37.5% (active)
COc1ccccc1S(=O)(=O)Nc1ccc2c3c(cc(-c4cnn(C5CC5)c4)nc13)C(=O)N2C,62.7%,44%,19.2%,77.6%,81.6%,61.3%,57.5%,35.4%,47.5%,77%,78.6%,56.1%,76.7%,34.9%,68%,,59.3%,76.9%,56.3%
O=C(N/N=C/c1ccccc1O)c1ccccc1O,30.1%,72.9%,78.3%,51.7%,36.2%,39.6%,10.6%,24%,12.8%,46.9%,61.1%,37.5%,41%,3.31% (active),16.7%,,99.6%,12.7%,19.3%
Cc1cc(N2CCOCC2)nc(N(CCNc2ccnc3cc(Cl)ccc23)Cc2ccco2)n1,35.8%,3.4% (active),59.5%,41.5%,6.13% (active),46.7%,39.7%,26%,18.1%,52.4%,23.3%,56.7%,47.5%,24.3%,27%,,50.9%,-11.3% (active),5.1% (active)
Nc1ncnc2c1c(-c1ccc(Oc3ccccc3)cc1)nn2C[C@H]1SSC[C@@H]1O,65.7%,5.36% (active),37.3%,66.5%,45.9%,64%,-73.9% (active),-66.7% (active),11.9%,-29.4% (active),-46.5% (active),25.3%,54.5%,17.4%,,,27.9%,-15.8% (active),-51.2% (active)
Cc1ccc(-c2cn3cc([N+](=O)[O-])ccc3n2)cc1,80.2%,91.6%,77.5%,92.1%,85.6%,77.1%,58.9%,82.6%,58.3%,94.3%,71.5%,67.4%,75.3%,57.2%,,,57.6%,52.6%,57.6%
CCCC(=O)Oc1ccc(/C(=C(\C)c2ccc(OC)cc2)c2ccc(OCCN3CCCCC3)cc2)cc1,64.1%,1.78% (active),73%,91%,63.8%,64.7%,68.8%,63.6%,68.5%,63.9%,80.9%,89.1%,84.8%,65.2%,91.8%,,80.7%,83.3%,72.5%
O=c1c(-c2ccc3c(c2)OCO3)coc2c(CO)c(O)ccc12,12.6%,86.1%,-5.16% (active),13.5%,-92.6% (active),-52.4% (active),5.73% (active),-53.1% (active),-43.6% (active),40.3%,-66.3% (active),3.55% (active),-3.58% (active),-81.9% (active),-30.5% (active),,-26.7% (active),1.63% (active),90.3%
NS(=O)(=O)c1ccc(CCN2C(=O)/C(=C\c3ccc(Cl)cc3)C=C2c2ccc(Oc3ccccc3)cc2)cc1,64.8%,65.4%,77.9%,80.3%,74.5%,38.6%,77.4%,68.8%,81%,79.8%,73%,60.1%,78.2%,65.8%,72.3%,,80.8%,81.4%,48.2%
